Consider nine compounds from PubChem BioAssay (NCI).

A short description of test [1]: NCI Yeast Anticancer Drug Screen. Data for the rad50 strain (AID 155).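 Also: 0% = growth of vehicle-only cultures of the same strain.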 The following applies: S. cerevisiae rad50 strain growth inhibition, active compounds read high. The procedure, abridged:
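A DNA repair-deficient yeast mutant serves as the test organism; compound-induced growth inhibition is calculated against vehicle-treated cells.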

A short description of test [2]: NCI Yeast Anticancer Drug Screen. Data for the mec2-1 strain (AID 157). As to conditions: S. cerevisiae mec2-1 strain, active compounds read high. The method in brief: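 mec2-1 yeast strain, carrying an alteration in DNA damage repair or cell cycle control, was exposed to compounds; growth inhibition was measured relative to vehicle-treated controls.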
Test [3] is described as follows: NCI Yeast Anticancer Drug Screen. Data for the sgs1 mgt1 strain (AID 161).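 Also: 0% = growth of cultures given vehicle only.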 As to conditions: S. cerevisiae sgs1 mgt1 strain, active compounds read high. The method in brief:
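This yeast growth screen uses a strain with defined DNA-repair lesions; compound-treated growth is compared with vehicle-treated growth.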

Test [4] can be described thus: NCI Yeast Anticancer Drug Screen. Data for the cln2 rad14 strain (AID 165).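 Also: 0% = growth equal to vehicle treated cultures.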 The following applies: S. cerevisiae cln2 rad14 strain, active compounds read high. The method in brief: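 Yeast carrying cln2 and rad14 alterations (cell cycle control and DNA damage repair) were exposed to compounds. Growth inhibition was measured against vehicle-treated controls.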
Test [5] can be described thus: NCI Yeast Anticancer Drug Screen. Data for the bub3 strain (AID 167). As to conditions: S. cerevisiae bub3 mutant strain, active compounds read high. The method in brief:
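Inhibition values come from growth of compound-treated mutant yeast normalised to vehicle-treated controls.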

Test [6] can be described thus: NCI Yeast Anticancer Drug Screen. Data for the mlh1 rad18 strain (AID 175). The following applies: S. cerevisiae mlh1 rad18 strain growth inhibition, active compounds read high. The procedure, abridged:
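Growth inhibition of the yeast strain was measured after compound exposure and expressed relative to vehicle-treated controls. The strain carries defined defects in DNA damage repair.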

Where [7] appears, read: at 5.0 µM (retest, dose inferred, filed as 0.5).
Setting [8] is: at 50.0 µM (retest, dose inferred, filed as 5.0).

Compounds without any hit were thinned out: in the full panel of roughly 79,000, 15% have a hit. A number with no mark means an inactive call. Calls of active or inactive are those of the source. Rule as the data show it: active = growth inhibition above about 70%; inactive = the rest.

For `COc1ccc(/C=C2\CCCc3ccccc3C2=O)cc1`, the growth inhibition in test [1] (setting [7]) is -3%; in test [1] (setting [8]), 33%; in test [1] (at 50.0 µM), 60.2%; in test [2] (setting [7]), 2%; in test [2] (setting [8]), 86% (active); in test [2] (at 50.0 µM), 53.3%. Moreover, the growth inhibition in test [3] (setting [7]) was 9%; in test [3] (setting [8]), 86% (active); in test [3] (at 50.0 µM), 77.7% (active); in test [4] (setting [7]) it was -12%; in test [4] (setting [8]), -3%; in test [4] (at 50.0 µM) it was 20%. For the same compound, the growth inhibition in test [5] (setting [7]) is 64%; in test [5] (setting [8]), 90% (active); in test [5] (at 50.0 µM), 80.4% (active); in test [6] (setting [7]) it was 5%; in test [6] (setting [8]), 81% (active); in test [6] (at 50.0 µM), 62.2%.

Consider `CC(CC(=O)c1ccc2sc3ccccc3c2c1)C(=O)O` (configuration not stated), for which the growth inhibition was 6% in test [1] (setting [7]); 35% in test [1] (setting [8]); 58.4% in test [1] (at 50.0 µM); -4% in test [2] (setting [7]); 47% in test [2] (setting [8]); 33.6% in test [2] (at 50.0 µM). Further, the growth inhibition in test [3] (setting [7]) was 14%; in test [3] (setting [8]) it was 62%; in test [3] (at 50.0 µM), 49.2%; in test [4] (setting [7]), -2%; in test [4] (setting [8]), 24%; in test [4] (at 50.0 µM) it was 60.4%. The growth inhibition in test [5] (setting [7]) was -2%; in test [5] (setting [8]), 21%; in test [5] (at 50.0 µM) it was 27.3%; in test [6] (setting [7]) it was 15%; in test [6] (setting [8]) it was 59%; in test [6] (at 50.0 µM) it was 56.8%.

As to `O=C(Nc1ccccc1)OCCN=c1c2ccccc2ccc2ccccc12`, the growth inhibition in test [1] (setting [7]) was 6%; in test [1] (setting [8]), 84% (active); in test [1] (at 50.0 µM), 84% (active); in test [2] (setting [7]), -1%; in test [2] (setting [8]), 71% (active); in test [2] (at 50.0 µM), 90.5% (active). Further, the growth inhibition was 7% in test [3] (setting [7]); 48% in test [3] (setting [8]); 88.2% (active) in test [3] (at 50.0 µM); -15% in test [4] (setting [7]); 68% in test [4] (setting [8]); 82.7% (active) in test [4] (at 50.0 µM). The growth inhibition in test [5] (setting [7]) is 5%; in test [5] (setting [8]), 78% (active); in test [5] (at 50.0 µM) it was 90% (active); in test [6] (setting [7]), 5%; in test [6] (setting [8]) it was 92% (active); in test [6] (at 50.0 µM) it was 87.2% (active).

For the compound `Cc1cc2ccccc2c[n+]1Cc1ccc2ccccc2n1`, the growth inhibition was -6% in test [1] (setting [7]); -1% in test [1] (setting [8]); 53.6% in test [1] (at 50.0 µM); 9% in test [2] (setting [7]); 45% in test [2] (setting [8]); 29.4% in test [2] (at 50.0 µM). Also, the growth inhibition in test [3] (setting [7]) is -13%; in test [3] (setting [8]) it was 12%; in test [3] (at 50.0 µM) it was 65.4%; in test [4] (setting [7]) it was -8%; in test [4] (setting [8]), -24%; in test [4] (at 50.0 µM), 21.6%. In addition, the growth inhibition in test [5] (setting [7]) is -5%; in test [5] (setting [8]), 23%; in test [5] (at 50.0 µM), 49.3%; in test [6] (setting [7]), 1%; in test [6] (setting [8]), 41%; in test [6] (at 50.0 µM) it was 69.3%.

As to `C[C@H](CCC1=NCCN1)[C@H]1CC[C@H]2[C@@H]3CC[C@@H]4C[C@H](O)CC[C@]4(C)[C@H]3C[C@H](O)[C@]12C`, the growth inhibition in test [1] (setting [7]) was 93% (active); in test [1] (setting [8]) it was 99% (active); in test [1] (at 50.0 µM), 91.3% (active); in test [2] (setting [7]), 26%; in test [2] (setting [8]), 76% (active); in test [2] (at 50.0 µM) it was 93.1% (active). Besides, the growth inhibition was 39% in test [3] (setting [7]); 99% (active) in test [3] (setting [8]); 90.2% (active) in test [3] (at 50.0 µM); 59% in test [4] (setting [7]); 99% (active) in test [4] (setting [8]); 87.8% (active) in test [4] (at 50.0 µM). Moreover, the growth inhibition in test [5] (setting [7]) was -10%; in test [5] (setting [8]) it was 99% (active); in test [5] (at 50.0 µM), 91.4% (active); in test [6] (setting [7]), 32%; in test [6] (setting [8]) it was 99% (active); in test [6] (at 50.0 µM), 91% (active).

As to `CC(Nc1ccc(Cl)c(Cl)c1)c1ccncc1` (configuration not stated), the growth inhibition in test [1] (setting [7]) is 1%; in test [1] (setting [8]), 98% (active); in test [1] (at 50.0 µM), 85.8% (active); in test [2] (setting [7]), -36%; in test [2] (setting [8]), 95% (active); in test [2] (at 50.0 µM), 85.8% (active). For the same compound, the growth inhibition in test [3] (setting [7]) was -26%; in test [3] (setting [8]) it was 98% (active); in test [3] (at 50.0 µM) it was 79.8% (active); in test [4] (setting [7]) it was 32%; in test [4] (setting [8]), 98% (active); in test [4] (at 50.0 µM), 83.9% (active). The growth inhibition in test [5] (setting [7]) is -47%; in test [5] (setting [8]), 99% (active); in test [5] (at 50.0 µM), 86% (active); in test [6] (setting [7]) it was -1%; in test [6] (setting [8]), 98% (active); in test [6] (at 50.0 µM), 82.6% (active).

On to `COc1ccc(C(=O)c2ccc([N+](=O)[O-])cc2)cc1`, for which the growth inhibition in test [1] (setting [7]) was -1%; in test [1] (setting [8]) it was -19%; in test [1] (at 50.0 µM), -4.55%; in test [2] (setting [7]), 7%; in test [2] (setting [8]), -9%; in test [2] (at 50.0 µM), -12.2%. The growth inhibition in test [3] (setting [7]) was 3%; in test [3] (setting [8]), 0%; in test [3] (at 50.0 µM), -3.8%; in test [4] (setting [7]), -15%; in test [4] (setting [8]), -47%; in test [4] (at 50.0 µM) it was 53.4%. Moreover, the growth inhibition in test [5] (setting [7]) is 9%; in test [5] (setting [8]), -17%; in test [5] (at 50.0 µM) it was 17.5%; in test [6] (setting [7]), 13%; in test [6] (setting [8]) it was 0%; in test [6] (at 50.0 µM) it was -21.6%.

For `O=C1NC(CSSCC2NC(=O)N(c3ccccc3)C2=O)C(=O)N1c1ccccc1` (configuration not stated), the growth inhibition in test [1] (setting [7]) is 8%; in test [1] (setting [8]) it was 94% (active); in test [1] (at 50.0 µM), 87.9% (active); in test [2] (setting [7]) it was 11%; in test [2] (setting [8]), 97% (active); in test [2] (at 50.0 µM) it was 58.9%. The growth inhibition was 16% in test [3] (setting [7]); 99% (active) in test [3] (setting [8]); 93.6% (active) in test [3] (at 50.0 µM); 1% in test [4] (setting [7]); 90% (active) in test [4] (setting [8]); 58.1% in test [4] (at 50.0 µM). Also, the growth inhibition in test [5] (setting [7]) was 4%; in test [5] (setting [8]), 98% (active); in test [5] (at 50.0 µM), 55.5%; in test [6] (setting [7]) it was 8%; in test [6] (setting [8]), 96% (active); in test [6] (at 50.0 µM), 95.2% (active).

Consider `CC(/C=C/c1ccc(Cl)cc1)=N\NC(N)=S`, for which the growth inhibition in test [1] (setting [7]) was 11%; in test [1] (setting [8]) it was 44%; in test [1] (at 50.0 µM), 68.2%; in test [2] (setting [7]), -1%; in test [2] (setting [8]), 29%; in test [2] (at 50.0 µM), 69%. Further, the growth inhibition is 1% in test [3] (setting [7]); 59% in test [3] (setting [8]); 49.4% in test [3] (at 50.0 µM); 12% in test [4] (setting [7]); 32% in test [4] (setting [8]); 47.1% in test [4] (at 50.0 µM). Further, the growth inhibition was 1% in test [5] (setting [7]); 38% in test [5] (setting [8]); 50% in test [5] (at 50.0 µM); 16% in test [6] (setting [7]); 54% in test [6] (setting [8]); 60.5% in test [6] (at 50.0 µM).
